p53null 39C tox – p53 null cell cytotoxicity, nonpermissive temperature | H1299 p53-null (neo) cells, 39C, ATPlite viability, 24 h | Potency, µM (titrated, usually from 46.1 µM), for inactives: top-dose activity, negative = cell killing, usual class: cytotoxic | actives 0.97% (n = 55,000) | AID 904;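 further: 0% = DMSO only and -100% = full killing by 100 µM tamoxifen; nearly all actives have a fitted effect of over 50% in size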
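Cells seeded at 600/well, 37C overnight. Compound added (up to 46 uM), plates shifted to 39C for 24 hr. ATPlite added, luminescence read after 20 min at room temperature.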
p53null 32C kill – selectivity test: cytotoxicity in p53 null cells, permissive temperature. Potency, µM (titrated, usually from 46.1 µM), without a hit: top-dose activity change, negative = cytotoxicity, actives largely listed as cytotoxic. actives 0.62% (n = 55,000). H1299-neo p53 null cells, ATP luminescence, 24 h, 32C;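 further: 0% = DMSO only and -100% = full killing by 100 µM tamoxifen; nearly all actives have a fitted effect of over 55% in size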
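We seeded p53-null H1299-neo cells, incubated them overnight at 37C, and added compounds across a range up to 46 uM. After 24 hours at 32C, ATP reagent was applied for 20 min at room temperature and luminescence recorded.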
NTMT1 inh – inhibitors of human N-terminal methyltransferase NTMT1; NTMT1 MTase-Glo SAH luminescence, purified enzyme; Potency, µM (highest dose often 114 µM), without a hit: at the highest dose activity change, negative = inhibition, hits mostly inhibitors; actives 2.5% (n = 59,000); AID 1645870;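 further: plate controls were DMSO vehicle for no effect and no enzyme for full effect; nearly all actives have a fitted effect of over 65% in size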
Target sequence (Q9BV86 whole entry, looked up): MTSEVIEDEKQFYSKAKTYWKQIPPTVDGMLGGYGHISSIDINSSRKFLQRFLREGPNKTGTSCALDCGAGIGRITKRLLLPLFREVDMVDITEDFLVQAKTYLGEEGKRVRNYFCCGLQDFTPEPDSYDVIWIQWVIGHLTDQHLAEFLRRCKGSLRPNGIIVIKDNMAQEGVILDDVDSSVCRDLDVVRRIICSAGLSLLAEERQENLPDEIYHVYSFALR
OvCa metastasis – ovarian cancer metastasis inhibition, 3D TME model; actives 0.1% (n = 46,000); AID 1963576; SKOV3ip1-GFP adhesion/invasion on 3D omental model, fluorescence; Potency, µM (doses to about 45.8 µM), inactives show at the highest dose activity change, negative = inhibition, most hits filed as inhibitors;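 further: plate controls were DMSO wells for no effect and tomatine positive control wells for full effect; nearly all actives have a fitted effect of over 65% in size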
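qHTS, 4-pt dose (0.36-46 umol/L); SKOV3ip1-GFP, 1,200 cells/well, no FBS; primary omental fibroblast/mesothelial co-culture 48 h pre-grown; 2 h RT + 16 h 37 C; PBS wash, 4% PFA; GFP count 488/509 nm.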
Active calls of the source: *; i = inactive; ? = inconclusive; nt = no result shown; ! = repeats disagree; [ ] = remark or other dose. Shown is part of a subset that was picked to be rich in hits. The call rests on the fitted dose curve; in most records, active means well fitted curve in the direction sought with a large enough effect; inconclusive means small, poorly fitted or top-dose-only effect, or another doubt; inactive means no such curve, though single readings can be large; an effect the other way counts as inactive or inconclusive. Potency means the concentration at half of the fitted maximal effect.

SMILES | p53null 39C tox | p53null 32C kill | NTMT1 inh | OvCa metastasis
CC1CC=C2C1CC1(O)C(=O)CC2(C)C1(C)CO (stereo not drawn) | nt | nt | -2.5%[57.5 µM] | nt
COc1cccc2sc(NC(=O)c3ccc4c(c3)OCCO4)nc12 | 7.94µM* | 7.94µM* | -1.7% | i
COc1cc2ccccc2cc1C(=O)Nc1ccc2oc(-c3cccc(Cl)c3Cl)nc2c1 | 37.5% | 2.7% | 79.4µM* | -2.4%
Cc1noc(C)c1-c1ccc(Nc2nc(-c3ccncc3)nc3ccccc23)cc1F | nt | nt | 2.1% | nt
Cc1[nH]nc2ccc(-c3cncc(OC[C@@H](N)Cc4ccccc4)c3)cc12 | nt | nt | 25.1µM*! | 15.3%
COc1ccc(C(=O)Nc2ccc3nc(SCC(=O)N4CCOCC4)sc3c2)cc1 | 8.8% | -14.4% | -11.0% | i
O=C(/C=C/Nc1ccc(F)c(F)c1)c1cccs1 | -20.8% | nt | nt | nt
CC(C)(C)OC(=O)N1CCN(c2ccc(NCc3cnc(-c4ccc(C#N)cc4)o3)cc2)CC1 | nt | nt | -16.0% | nt
CC1CCc2onc(C(=O)N3CCN(c4cccc(Cl)c4)CC3)c2C1 (stereo not drawn) | -5.1% | 4.7% | 2.8% | -15.3%
COC(=O)Cc1c(C)nc2nc(-c3ccc(C)cc3)[nH]n2c1=O | ? | 10µM* | 9.1% | -6.3%
Cc1c(C(=O)Nc2ccc(Oc3ccnc4[nH]cc(-c5ccccc5)c34)c(F)c2)c(=O)n(-c2ccc(F)cc2)n1C | nt | nt | 9.0% | nt
COCCCNC(=O)c1c(NC(=O)c2nc(S(C)(=O)=O)ncc2Cl)sc2c1CCCC2 | 2.2% | -7.8% | -9.2% | -3.4%
CCCCOc1ccc(CC/C=C2\SC(=O)N(CCN)C2=O)cc1 | nt | nt | 50.1µM* | nt
Cc1ccc2[nH]cc(C(c3ccccc3)c3ccc(C)s3)c2c1 (stereo not drawn) | 15.8µM* | 11.2µM* | 3.1% | ?
CC(C)c1ccc2oc3nc(N)c(C(=O)O)cc3c(=O)c2c1 | nt | nt | 31.6µM* | 7.9%
COc1ccc(-c2nc3c4ccccc4n(CC(=O)N4CCN(c5ccc(F)cc5)CC4)c(=O)n3n2)cc1 | -14.0% | -9.4% | 89.1µM* | -13.0%
O=C(O)c1ccc(-c2ccc(NC(=O)c3cccs3)cn2)cc1 | nt | nt | 11.9% | nt
O=C1CCCC2=C1C(c1[nH]ncc1Cl)N=C(Nc1nc3c(Br)cccc3o1)N2 (stereo not drawn) | nt | nt | -0.2%[57.5 µM] | nt
Cc1cccc(-n2ncc(C(=O)N3CCN(c4ccc(C)cc4C)CC3)c2C2CCN(C(=O)OC(C)(C)C)CC2)c1 | 2.9% | -4.5% | 2.6% | i
CC(C)NCC(O)c1ccc(O)c(O)c1 (stereo not drawn) | nt | nt | ? | -16.1%
CCCCCCCCCCCCCCCC[N+](C)(C)Cc1ccccc1 | nt | nt | 22.4µM* | nt
O=C(Cn1nc(-c2ccc3c(c2)OCO3)ccc1=O)NCCc1ccccc1 | nt | nt | -5.2% | nt
Cc1nnc(-c2cnn(C)c2N)n1CCCc1ccncc1 | nt | nt | 15.9% | nt
CC(=O)Nc1sc2c(c1-c1ccc3nc[nH]c3c1)CCNC2 | nt | nt | 50.1µM* | nt
Cc1ccc(S(=O)(=O)Nc2cnccc2C(=O)Nc2nc(C(=O)O)cs2)cc1 | nt | nt | 24.5% | nt
SMILES | p53null 39C tox | p53null 32C kill | NTMT1 inh | OvCa metastasis
COc1cc(C(=O)Nc2cc(C)ccc2OCc2cc(=O)n3cc(C)sc3n2)cc(OC)c1OC | -2.6% | 0.9% | 3.2% | -4.9%
CC(C)NCCCn1c(Sc2cc(Cl)cc(Cl)c2)nc2c(N)ncnc21 | nt | nt | -17.6% | nt
CSc1n[nH]c(NCc2ccc(Cl)cc2)n1 | 2.7% | -26.2% | nt | nt
O=C(/C(C=Nc1ccc(Br)cc1)=C(/O)c1ccco1)C(F)(F)F | ? | 5.01µM* | nt | nt
O=C1CCCC2=C1C(c1cccc(Oc3ccccc3)c1)N=C(Nc1nc3ccccc3o1)N2 (stereo not drawn) | nt | nt | 13.4% | nt
O=S(=O)(Nc1ccccc1)c1ccc(NCc2cccc(Cl)c2O)cc1 | nt | nt | -2.7%[57.5 µM] | nt
O=C(Nc1ncc(Cc2ccc(C(F)(F)F)cc2)s1)c1ccco1 | nt | nt | 6.5%[57.5 µM] | nt
CCC(=O)N1c2ccc(S(=O)(=O)N3CCN(c4ccccc4Cl)CC3)cc2CC1C (stereo not drawn) | 4.6% | 6.8% | 89.1µM* | i
CCc1ccccc1NS(=O)(=O)c1ccc(-c2coc(C)n2)cc1 | 10.0% | 7.08µM* | 8.5% | -6.5%
O=C(NCc1cccc(Cl)c1)c1cc2c(s1)-c1ccccc1SC2 | -20.2% | 20.5% | 13.5% | -2.0%
O=C(COc1ccccc1F)NC1CC(=O)N(c2ccc3c(c2)OCCO3)C1 (stereo not drawn) | 2.8% | 0.4% | 89.1µM* | 11.4%
COc1cccc(NC(=O)CC(=O)Nc2ccc3nc4n(c(=O)c3c2)CCCCC4)c1 | -5.4% | -3.8% | -0.1% | i
CCOC(=O)N1CCN(C(=O)Cn2sc3nc(C)cc(C)c3c2=O)CC1 | nt | nt | 3.16µM* | nt
CC(=O)O[C@H]1CC[C@@]2(CI)C(=CC[C@@H]3[C@@H]2CC[C@]2(C)[C@@H]([C@H](C)CCCC(C)C)CC[C@@H]32)C1 | nt | nt | -3.0%[12.6 µM] | nt
Cc1cc(Nc2cccc(Cl)c2)nc2ccc(NC(=O)c3cccc(N(C)C)c3)cc12 | 3.3% | -0.1% | ? | -3.9%
O=C(O)CCc1cccc(O[C@@H]2O[C@H](CO)[C@@H](O)[C@H](O)[C@H]2O)c1O | nt | nt | 2.0%[29.8 µM] | nt
O=C(Nc1cccc(C(F)(F)F)c1)c1ccccc1NCc1ccncc1 | nt | nt | -19.1%[57.5 µM] | nt
CCCCCCCCCCCC1=C(O)C(=O)C=C(O)C1=O | nt | nt | 44.7µM*! | -21.1%
O=C(Nc1cncc(-c2ccncc2)c1)c1cccs1 | nt | nt | 15.0% | nt
O=C(O)CCCCN(CCc1ccccc1OCc1ccc(CCc2ccccc2)cc1)Cc1ccc(C(=O)O)cc1 | nt | nt | -6.3% | nt
C=CC(=O)Nc1cc(Nc2nccc(-c3cn(C)c4ccccc34)n2)c(OC)cc1N(C)CCN(C)C | nt | nt | 25.1µM* | nt
O=c1cc(-c2ccc(O)c(O)c2)oc2cc(O)cc(O)c12 | nt | nt | 31.6µM*! | -13.0%
O=C(N/N=C/c1cccs1)c1ccc2c(c1)OCO2 | -19.3%[1.84 µM] | 2.82µM* | nt | nt
CCCS(=O)(=O)c1ncc(Cl)c(C(=O)Nc2c(C(=O)Nc3ccccc3)oc3ccccc23)n1 | 15.8µM* | -29.1% | -3.5% | -12.2%
Cc1cc(C(=O)Nc2sc3c(c2C#N)CCCC3)no1 | 11.2µM* | 14.1µM* | nt | nt
Cc1cccc(NC(=O)c2cc(-c3ccc4c(c3)OCCO4)on2)c1 | 1.26µM* | 1.26µM* | ? | -0.8%
O=S(=O)(Nc1cccc(-c2ccc(N3CCCCC3)nn2)c1)c1cccs1 | 10µM* | 15.8µM* | nt | 11.7%
Cc1ccc(NCc2cccn2-c2nnc(N3CCC(C(=O)NCCC(C)C)CC3)s2)cc1 | 8.1% | 9.5% | ? | ?
CCOc1ccc(NC(=O)c2ccc(N)cc2)cc1 | ? | 11.2µM* | nt | nt

Source: PubChem (National Center for Advancing Translational Sciences (NCATS))
